Compound activity: PubChem, several laboratories
An excerpt weighted towards active compounds, which were near 27% of everything screened.
CYP2C9 inh: inhibitors of human CYP2C9; P11712; CYP2C9 Supersomes, luciferin-H conversion, luminescence; inhibition, % at 5 µM; 20% of 96,000 active;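 active means blocking of liver enzyme CYP2C9 beyond about 50% at 5 µM, limit read from the data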
CYP2C19 inh: human CYP2C19 inhibition; CYP2C19 Supersomes, luciferin-H EGE luminescence, 30 min; inhibition, % at 5 µM; 21% of 96,000 active; AID 778;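 active means CYP2C19 inhibition above a set limit at 5 µM in the primary screen, cut at about 50% in these data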;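 further: plate controls were negative control wells for no effect and 2.5 mM tranylcypromine positive control for full effect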
Target sequence (P33261 whole entry, looked up): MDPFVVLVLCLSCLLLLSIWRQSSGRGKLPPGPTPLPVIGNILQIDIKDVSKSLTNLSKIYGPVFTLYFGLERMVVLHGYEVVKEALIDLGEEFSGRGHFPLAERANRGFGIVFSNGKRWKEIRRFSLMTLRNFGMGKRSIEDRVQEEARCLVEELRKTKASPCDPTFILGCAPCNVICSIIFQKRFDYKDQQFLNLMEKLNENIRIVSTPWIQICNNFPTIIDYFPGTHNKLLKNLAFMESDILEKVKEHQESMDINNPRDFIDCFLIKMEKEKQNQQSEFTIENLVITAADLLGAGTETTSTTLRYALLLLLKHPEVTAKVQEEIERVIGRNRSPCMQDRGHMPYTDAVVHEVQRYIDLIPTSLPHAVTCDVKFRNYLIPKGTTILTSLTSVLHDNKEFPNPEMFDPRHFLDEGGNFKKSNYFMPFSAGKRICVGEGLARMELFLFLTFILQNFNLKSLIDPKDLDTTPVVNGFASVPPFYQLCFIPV
Cav32 inh: blocks human Cav3.2 T-type calcium channel; B-score at 10 µM; Cav3.2-expressing cells, Fluo-4 calcium fluorescence FDSS; hits give low values; O95180; 4% of 100,000 active; AID 449739;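 active means single-dose well whose peak fluorescence ratio is a statistical outlier from its plate by either plate-standardised score or position-corrected B-score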
CYP2C9 act: activators of human CYP2C9; recombinant CYP2C9, luciferin-H conversion, luminescence; hits give high values; factor 1 = untreated enzyme, 0 = blocked; AID 1024; P11712; activation factor at 5 µM; 1.4% of 96,000 active;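 active means activation factor of 2 or more for CYP2C9 at a 5 µM dose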;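 further: 0 = sulfaphenazole-blocked wells and 1 = vehicle-only wells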
CYP2C19 activ: activators of human cytochrome P450 2C19. 96,000 tested, under 10 active. P33261. AID 1025. activation factor at 5 µM. recombinant CYP2C19, luciferin-H EGE luminescence; hits give high values; 0 = fully inhibited enzyme, 1 = untreated enzyme;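 active means activation factor of at least 2 at 5 µM in the primary screen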;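 further: 0 = wells with 2.5 mM tranylcypromine and 1 = vehicle-only wells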
The depositor's hits bear a star; . = no result given.

SMILES | CYP2C9 inh | CYP2C19 inh | Cav32 inh | CYP2C9 act | CYP2C19 activ
CCCN(CCC)C(=O)c1cc(-c2ccc3c(c2)OCO3)nc2ccccc12 | 100.3* | 97.0* | -4.98 | 0 | 0
C=CCn1c(SCC(=O)Nc2ccc3c(c2)OCO3)nnc1-c1cc(Br)ccc1O | 82.3* | 48.8 | -6.61* | 0.2 | 0.5
CCn1ncc(C2=NOC(C(=O)NCCc3ccccc3)C2)c1C (stereo not drawn) | -4.3 | -0.1 | 0.677 | 1 | 1
Cc1sc2nc(C3CC3)nc(SCC(=O)N3CC(=O)Nc4ccccc43)c2c1C | 65.6* | 30.0 | 0.584 | 0.3 | 0.7
COc1ccc(C(=O)CSc2nnc(CNc3ccc(C)cc3C)n2Cc2ccco2)cc1 | 57.4* | 87.5* | . | 0.4 | 0.1
CSc1cccc(NC(=O)CSc2nc3ccccc3o2)c1 | 38.4 | 53.3* | -3.62 | 0.6 | 0.5
CCN(CC(=O)NC(=O)NC1CCCCC1)Cc1nc2ccccc2c(=O)[nH]1 | 32.6 | 26.7 | -0.205 | 0.7 | 0.7
CSc1nc(Cc2ccc(Cl)cc2)nc2ccccc12 | -5.9 | -6.2 | -0.433 | 1.1 | 1.1
CS(=O)(=O)N(CC(=O)NCc1ccc2c(c1)OCO2)c1ccccc1 | -2.5 | 26.0 | 0.214 | 1 | 0.7
CCCCCCCCCOC(=O)C[n+]1csc(CCO)c1C | 6.8 | 76.4* | 2.04 | 0.9 | 0.2
Nc1ncc(Br)cc1S(=O)(=O)NCCC(=O)Nc1cccc(Cl)c1 | 41.3 | 66.3* | -1.43 | 0.6 | 0.3
CCOC(=O)N(C)c1ccc(C(O)(C(F)(F)F)C(F)(F)F)cc1 | 47.1 | 38.9 | -0.576 | 0.5 | 0.6
O=C(CCC1CCCCC1)Nc1ccc(S(=O)(=O)Nc2nccs2)cc1 | 62.6* | 45.4 | 0.000261 | 0.4 | 0.5
CC(C)c1nc(N2CCN(C(=O)c3ccccc3)CC2)c(C#N)c2c1COC(C)(C)C2 | 81.4* | 72.3* | -6.19* | 0.2 | 0.3
CCC(CC)c1nnc(NC(=O)CCCN2C(=O)c3ccccc3C2=O)s1 | 71.5* | 41.4 | 1.09 | 0.3 | 0.6
CCc1nc(SCC(=O)N2CCCc3ccccc32)c2oc3ccccc3c2n1 | 73.8* | 39.4 | -2.25 | 0.3 | 0.6
Cc1cc2c(c(=O)n1Cc1cccnc1)C(c1ccc(F)cc1)C(C#N)=C(N)O2 (stereo not drawn) | 22.6 | 29.4 | 0.958 | 0.8 | 0.7
COC(=O)c1sc(NC(=O)CC(C)C)c(C(=O)OC)c1C | 26.4 | 58.7* | 0.015 | 0.7 | 0.4
CCCCCOc1ccc(NS(C)(=O)=O)cc1 | 25.7 | 10.0 | . | 0.7 | 0.9
COc1ccccc1NC(=O)CSc1nc(O)cc(=O)[nH]1 | -5.3 | -17.9 | 0.121 | 1.1 | 1.2
CCN(CC)P1(=O)OC(c2cc(OC)c(OC)c(OC)c2)=Nc2c1c(C)nn2-c1ccccc1 (stereo not drawn) | 96.4* | 78.4* | -1.63 | 0 | 0.2
O=C(Nc1cc(C(F)(F)F)ccc1-n1cncn1)c1ccc(-c2ccccc2)cc1 | 94.1* | 57.9* | 0.193 | 0.1 | 0.4
OC1(c2cccc(C(F)(F)F)c2)CCN(Cc2nnnn2CCc2ccccc2)CC1 | . | . | -5.58* | . | .
COC(=O)c1ccc(C23CC4(C2)[C@H](CN(C)[C@@H]4c2ccccc2)C3c2ccc(Cl)nc2)cc1 (stereo partly drawn) | . | . | -0.144 | . | .
O=C(Nc1ccccc1)N(C1=NCCC1)c1ccc(OC(F)F)cc1 | 79.4* | 50.5* | 0.0295 | 0.2 | 0.5
SMILES | CYP2C9 inh | CYP2C19 inh | Cav32 inh | CYP2C9 act | CYP2C19 activ
CC1CN(C2CCN(C(=O)COc3ccc(Cl)cc3)CC2)CC(C)O1 (stereo not drawn) | 2.8 | 8.8 | 0.364 | 1 | 0.9
CCOC(=O)C(C)n1cnc2c(nnn2Cc2ccc(C)cc2)c1=O (stereo not drawn) | -190.7 | 53.0* | 0.0883 | 2.9* | 0.5
Cc1cc(C)c2c(N)c3ccccc3nc2n1 | -3.4 | -7.7 | 0.446 | 1 | 1.1
CCOc1ccc(Nc2cc(=O)n(C)c(=O)n2C)cc1 | 11.9 | 5.0 | . | 0.9 | 0.9
CCOC(=O)C1=C(N)OC2=C(C(=O)CC(C)(C)C2)C1c1cccnc1 (stereo not drawn) | 71.2* | 75.5* | 1.53 | 0.3 | 0.2
CCCNS(=O)(=O)c1ccc(CCC(=O)Nc2ccc3c(c2)OCO3)cc1 | 81.8* | 94.8* | -0.0511 | 0.2 | 0.1
C(=N\Nc1nc2ccccc2s1)/c1cccs1 | 11.8 | 29.5 | 0.12 | 0.9 | 0.7
COc1cccc(OC)c1OCCOc1ccccc1OC(C)C | -89.4 | 81.5* | -4.09 | 1.9 | 0.2
COc1ccc(OCc2nc(N)nc(Nc3ccc(C)cc3)n2)cc1 | 38.4 | 20.7 | -0.977 | 0.6 | 0.8
CCc1ccccc1NC(=O)CCc1nc(-c2ccc(C)cc2)no1 | -6.0 | -16.1 | . | 1.1 | 1.2
Cc1cccc(C)c1NC(=O)C1C2C=CC(C2)C1C(=O)NCc1ccccn1 (stereo not drawn) | -1.3 | 4.0 | -0.106 | 1 | 1
CCn1c(SCC(=O)n2nc(C)cc2C)nnc1-c1ccc2c(c1)OCO2 | -20.5 | 30.1 | -0.204 | 1.2 | 0.7
Nc1cc(C(=O)O)ccc1Nc1ccc(F)c(F)c1 | -9.7 | 2.2 | -0.0151 | 1.1 | 1
CCOC(=O)c1c(N)sc2c1CCSC2 | 15.5 | 11.2 | -0.807 | 0.8 | 0.9
COc1ccc(NC(=O)COC(=O)c2cnccn2)cc1Cl | -9.9 | -6.5 | -0.013 | 1.1 | 1.1
Cc1c(C(=O)OC(C)C)nnn1-c1nonc1N | . | . | -0.822 | . | .
COc1ccc(/C=N/N2CCN(c3ccccc3OC)CC2)cc1OC | -9.7 | 8.8 | -1.77 | 1.1 | 0.9
COc1cccc(-c2nnc(SCC(=O)N(C(C)C)C(C)C)o2)c1 | -3.4 | 36.4 | -1.68 | 1 | 0.6
COc1ccc(N2CCN(C(=O)CSc3nnc(-c4ccc5[nH]c(C)c(C)c5c4)o3)CC2)cc1 | 4.5 | 4.2 | 0.96 | 1 | 1
COc1ccc(N2CSC3=C(C#N)C(c4ccc(OC)c(OC)c4)CC(=O)N3C2)c(OC)c1 (stereo not drawn) | 13.7 | -1.6 | 0.917 | 0.9 | 1
O=S(=O)(c1cccc(C(F)(F)F)c1)N1CCN(c2ccccc2)CC1 | 6.3 | 26.8 | -0.521 | 0.9 | 0.7
CCC(C)NC(=O)CS(=O)Cc1nc(-c2ccccc2C)oc1C (stereo not drawn) | 8.0 | 8.5 | . | 0.9 | 0.9
O=C(c1ccccc1C(F)(F)F)N1CCN(S(=O)(=O)c2ccccc2)CC1 | 7.1 | 87.0* | 0.0503 | 0.9 | 0.1
CCCCn1c(=NC(=O)c2ccc3c(c2)OCO3)c(C#N)cc2c(=O)n3cccc(C)c3nc21 | 57.3* | 35.7 | 1.11 | 0.4 | 0.6
O=C(COC(=O)C1(c2ccccc2)CC1)N1CCN(c2ccc(F)cc2)CC1 | -6.5 | 76.6* | -0.235 | 1.1 | 0.2
Cc1ccc(OCCNC(=O)c2ccco2)cc1C | 9.6 | 26.4 | 0.295 | 0.9 | 0.7
O=C(CSc1nc2ccccc2c(=O)n1-c1ccccc1)NCc1ccco1 | 23.3 | 42.9 | 0.342 | 0.8 | 0.6
CC1(C)Cc2nc3oc4c(=S)nc[nH]c4c3cc2CO1 | 22.0 | 16.2 | 3.25 | 0.8 | 0.8
COC(=O)c1cc(NC(=O)C2CC=CCC2C(=O)O)cc(C(=O)OC)c1 (stereo not drawn) | 38.4 | -4.7 | 0.2 | 0.6 | 1
